Each structure is given as a SMILES string. Records with an inconclusive call do not appear. A call without a number means that no potency is given here. The source made the active and inactive calls. Calls come from the whole dose curve; as a rule, active = well fitted inhibition curve with a large enough effect in the repeat runs; inconclusive = weak or mixed curves; inactive = no such curve, though single readings can be large or run the other way.
Potency is the fitted concentration of half-maximal effect.

The target in the assay is Androgen receptor (Homo sapiens) (UniProt P10275). The experiment in a line: qHTS assay to identify small molecule antagonists of the androgen receptor (AR) signaling pathway using the MDA cell line in the presence of 0.5 nM R1881 (AID 1259243). Note: nearly all actives have a fitted effect of over 50% in size. The following applies: MDA-kb2 MMTV-luciferase, R1881 0.5 nM, 16 h; series mostly up to 92.4 µM. From the text: U.S. Tox21 Program National Center for Advancing Translational Sciences [NCATS] NIH Chemical Genomics Center [NCGC] U.S. Environmental Protection Agency [EPA] National Institutes of Environmental Health Sciences [NIEHS] National Toxicology Program [NTP] U.S. Food and Drug Administration [FDA] Tox21 Assay Overview: Androgen receptor (AR) is an important member of the nuclear receptor family. Its signaling plays a critical role in AR-dependent prostate cancer and other androgen related diseases. Considerable attention has been given in the past decades to develop methods to study and screen for the environmental chemicals that have the potential to interfere with metabolic homeostasis, reproduction, developmental and behavioral functions. Therefore AR binding assay for screening androgen antagonists can be used to identify potential endocrine disruptors. MDA-kb2 cells (from ATCC, deposited by Wilson et al.) were used to screen for AR inhibitors against Tox21 compound libraries. These cells are human breast carcinoma cells that were stably transfected with a luciferase reporter gene under control of the MMTV promoter that contains response elements for both androgen receptor (AR) and glucocorticoid receptor (GR). The current screening for identification of AR inhibitors against Tox21 libraries used lower concentration (0.5 nM) of R1881 as a stimulator.
Chain of Androgen receptor (Homo sapiens) (P10275 whole entry, looked up): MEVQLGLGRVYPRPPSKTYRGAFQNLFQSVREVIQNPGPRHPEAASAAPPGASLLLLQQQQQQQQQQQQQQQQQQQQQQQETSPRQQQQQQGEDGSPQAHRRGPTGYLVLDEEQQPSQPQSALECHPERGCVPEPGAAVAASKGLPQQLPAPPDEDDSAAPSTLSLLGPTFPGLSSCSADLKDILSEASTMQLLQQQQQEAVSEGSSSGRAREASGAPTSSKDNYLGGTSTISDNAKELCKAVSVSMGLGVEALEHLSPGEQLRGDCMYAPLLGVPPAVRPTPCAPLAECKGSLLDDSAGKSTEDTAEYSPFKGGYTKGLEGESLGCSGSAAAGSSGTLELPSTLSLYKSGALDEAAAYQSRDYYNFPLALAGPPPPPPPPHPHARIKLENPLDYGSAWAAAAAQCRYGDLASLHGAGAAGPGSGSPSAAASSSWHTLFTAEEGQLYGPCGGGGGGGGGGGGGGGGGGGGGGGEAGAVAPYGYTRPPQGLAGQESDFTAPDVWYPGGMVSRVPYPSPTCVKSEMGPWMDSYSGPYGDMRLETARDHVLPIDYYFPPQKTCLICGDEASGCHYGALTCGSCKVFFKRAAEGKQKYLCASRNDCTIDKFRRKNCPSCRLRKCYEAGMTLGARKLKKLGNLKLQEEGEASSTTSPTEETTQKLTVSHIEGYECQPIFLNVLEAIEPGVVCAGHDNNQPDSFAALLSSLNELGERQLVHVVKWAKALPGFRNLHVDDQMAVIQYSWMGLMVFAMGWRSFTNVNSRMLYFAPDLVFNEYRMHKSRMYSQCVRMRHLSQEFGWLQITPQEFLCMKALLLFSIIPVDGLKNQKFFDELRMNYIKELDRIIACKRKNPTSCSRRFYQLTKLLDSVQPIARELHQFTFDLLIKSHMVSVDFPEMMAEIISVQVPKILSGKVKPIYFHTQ
Tox21 Assay Protocol Summary: MDA-kb2 cells (cells cultured without CO2) were dispensed at 3,000 cells/well in 4 uL of culture medium into white wall/solid-bottom 1536-well plates (Corning Life Sciences, Corning, NY) using a Multidrop Combi (ThermoFisher Scientific, Waltham, MA) dispenser. After the assay plates were incubated at a 37C and 0% CO2 for 5 hr, 23 nL of compounds dissolved in DMSO, positive controls or DMSO only was transferred to the assay plate by a Pintool station (Kalypsys, San Diego, CA). The transfer of compounds was followed by the addition of 1 uL of 0.5 nM (final concentration) agonist (R1881)/culture medium using a Flying Reagent Dispenser (FRD, Aurora Discovery, San Diego, CA). The plates were incubated at 37C and 0% CO2 for 16 hr. For luciferase reporter gene assay, 4 uL of ONE-Glo reagent (Promega Corporation, Madison, WI) was added to each well using the FRD and after 30 min incubation at room temperature luminescence intensity was measured using ViewLux plate reader (PerkinElmer, Shelton, CT).
For orientation: qHTS replaces the single test concentration by a dilution series.
Take `OCCC(F)(F)C(F)(F)C(F)(F)C(F)(F)C(F)(F)C(F)(F)C(F)(F)C(F)(F)F`: the Potency entry was “inactive”.
As to `CC(CO)c1ccccc1` (stereo not given), the Potency entry is “inactive”.
On to `OCCN(CCO)c1cccc(Cl)c1`, for which the Potency entry is “inactive”.
Turning to `O=C(OCC(O)CO)c1ccccc1Nc1ccnc2c(C(F)(F)F)cccc12` (stereo not given), the Potency result is “inactive”.
Turning to `CC(=O)NCc1c(I)c(NC(C)=O)c(I)c(C(=O)O)c1I`, the Potency entry was “inactive”.
With `N#Cc1ccc(C(=O)O)cc1`, the Potency entry is “inactive”.
Consider `C=C(C)C1CCC(C)(O)CC1` (stereo not given), for which the Potency entry is “inactive”.
`CC(C)=O`: the Potency result was “inactive”.
For `CC(C)(C)NC(N)=O`, the Potency entry is “inactive”.
As for `CCCCCCCCCC(C)=O`, the Potency entry was “inactive”.
As for `CCCOC(=O)C(C)O` (stereo not given), the Potency result was “inactive”.
For the compound `BrCc1cccc(Oc2ccccc2)c1`, the Potency is 54.5 µM (active).
The same measure for `O=C(O)c1cc(Cl)cc([N+](=O)[O-])c1Cl`: “inactive”; for `CC(C)NCC(O)COc1ccc(COCCOC(C)C)cc1` (stereo not given): “inactive”.
For `CC/C=C\CC1=C(C)CCC1=O`, the Potency result is “inactive”.
As to `COCCOCCOCCOCCO`, the Potency result is “inactive”.
Regarding `CC(C(=O)O)c1ccc2c(c1)CC(=O)c1ccccc1S2` (stereo not given), the Potency entry was “inactive”.
On to `O=C(NCCc1c[nH]c2ccccc12)c1cccnc1`, for which the Potency entry is “inactive”.
The same measure for `COc1ccc2c(c1)C(=O)N(CCc1ccc(S(=O)(=O)NC(=O)NC3CCCCC3)cc1)C(=O)C2(C)C`: “inactive”; for `COc1cc2c(cc1OC)C(=O)CC2`: “inactive”.
As to `CNC(=O)[C@H]1O[C@@H](n2cnc3c(NCc4cc(Cl)ccc4OCc4cc(C)no4)ncnc32)[C@H](O)[C@@H]1N`, the Potency entry is “inactive”.
Regarding `NC(CO)C(=O)NNCc1ccc(O)c(O)c1O` (stereo not given), the Potency entry was “inactive”.
Turning to `COc1ccc(OC)c(Cl)c1`, the Potency result was “inactive”.
The entry for `COc1cc(NS(=O)(=O)c2ccc(N)cc2)nc(OC)n1` is “inactive”; for `Cc1ccc2ccc(Cl)cc2n1` it is “inactive”.
Regarding `CCC(C)NC(N)=O` (stereo not given), the Potency result is “inactive”.
With `CCOC(=O)c1ncn2c1CN(C)C(=O)c1cc(F)ccc1-2`, the Potency entry is “inactive”.
The entry for `C=CCCCCCCCCCCCC` is “inactive”; for `O=C1c2ccccc2C(=O)N1CCl` it is “inactive”; for `CC1(CO)CN(c2ccccc2)NC1=O` (stereo not given) it is “inactive”.
In the case of `Oc1ccccc1-c1nnco1`, the Potency result was “inactive”.
On to `O=C(O)C(=O)Cc1ccccc1`, for which the Potency result was “inactive”.
With `CC(C)C(=O)OCc1cccc(OC(=O)[C@@H]2N3C(=O)[C@@H](NC(=O)Cc4ccccc4)[C@H]3SC2(C)C)c1`, the Potency result is “inactive”.
The entry for `COCCc1ccc(OCC2CO2)cc1` (stereo not given) is “inactive”; for `NS(=O)(=O)c1cc2c(cc1Cl)CN(C1CCCCC1)C2=O` it is “inactive”; for `O=C(CCN1CCN(CCO)CC1)N1c2ccccc2Sc2ccc(C(F)(F)F)cc21` it is “inactive”.
Take `O=C(OCc1ccccc1)C(=O)OCc1ccccc1`: the Potency entry is “inactive”.
The entry for `CC(=O)OC(C)OC(=O)C(C)c1ccc(-c2ccccc2)c(F)c1` (stereo not given) is “inactive”; for `O=C(O)c1cc(Br)c(O)c(Br)c1` it is “inactive”.
The same measure for `COc1ccc2nc(SCc3ncc(C)c(OC)c3C)[nH]c2c1`: “inactive”.

The values above are taken from PubChem BioAssay (Tox21).
